This passage reports AC50 and outcome results from PubChem BioAssay (EPA / NIEHS).

A word on the AC50: it is the concentration at which the activity in the assay is half-maximal.

“And” between values parts separate entries of the source, which are not always exact repeats. Identical values can stand only once. Where a structure was tested more than once in an assay, its records may differ in their call. The source made the active and inactive calls. How the source made its calls: active means hit-call score of the fitted dose curve at least 0.9, where 1 is the maximum; inactive means score below 0.9.

Holding throughout (details): mRNA level, 48 h; actives raise or lower the signal
Read-out in assay [1]: Cytochrome P450 3A7 (Homo sapiens) (UniProt P24462)
The experiment in a line: LTEA_HepaRG_CYP3A7: Life Technologies and Expression Analysis (LTEA) Assay for CYP3A7 using HepaRG (AID 2283492). The essentials:
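Human HepaRG liver cells, 48 h post-plating, switched to serum-free induction medium and exposed in duplicate for 48 h. Dosing: 100 uM top, half-log dilutions, 8 points, 0.5% DMSO vehicle. Read-out: CYP3A7 mRNA, gain or loss fitted against DMSO baseline.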

Read-out in another assay: CYP3A5 (gene 1577)
The experiment in a line: LTEA_HepaRG_CYP3A5: Life Technologies and Expression Analysis (LTEA) Assay for CYP3A5 using HepaRG (AID 2283493). The essentials:
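mRNA induction or loss of CYP3A5 assessed in HepaRG after 48 h dosing, 100 uM top concentration, duplicate wells; TaqMan qRT-PCR with ACTB, GAPDH, POLR2A normalization; 0.5% DMSO as negative control.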

Read-out in assay [2]: Fatty Acid-Binding Protein 1 (FABP1), FABP1 (gene 2168)
The experiment in a line: LTEA_HepaRG_FABP1: Life Technologies and Expression Analysis (LTEA) Assay for Fatty Acid-Binding Protein 1 (FABP1) using HepaRG (AID 2283494). The essentials: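 Differentiated human HepaRG cells exposed 48 h in serum-free induction medium to eight half-log concentrations up to 100 uM (0.5% DMSO), duplicate. FABP1 mRNA by qRT-PCR, normalised to ACTB, GAPDH, POLR2A; bidirectional fitting against DMSO.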

Read-out in assay [3]: Cytochrome P450 4A22 (Homo sapiens) (UniProt Q5TCH4)
The experiment in a line: LTEA_HepaRG_CYP4A22: Life Technologies and Expression Analysis (LTEA) Assay for Cytochrome P450 4A22 (CYP4A22) using HepaRG (AID 2283495). The essentials: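 Readout is CYP4A22 transcript induction or loss, quantified by qRT-PCR and normalized to ACTB, GAPDH and POLR2A. Human HepaRG cells receive test chemicals for 48 h at eight half-log concentrations from 100 uM in 0.5% DMSO.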

Read-out in assay [4]: Cytochrome P450 7A1 (Homo sapiens) (UniProt P22680)
The experiment in a line: LTEA_HepaRG_CYP7A1: Life Technologies and Expression Analysis (LTEA) Assay for Cytochrome P450 7A1 (CYP7A1) using HepaRG (AID 2283496). The essentials: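 Gene expression endpoint in human HepaRG liver cells treated for 48 h with test chemicals (up to 100 uM, 0.5% DMSO). Values come from bidirectional concentration-response fitting versus DMSO.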

Read-out in assay [5]: Glutamate-cysteine ligase catalytic (GCLC), GCLC (gene 2729)
The experiment in a line: LTEA_HepaRG_GCLC: Life Technologies and Expression Analysis (LTEA) Assay for Glutamate-cysteine ligase catalytic (GCLC) using HepaRG (AID 2283498). The essentials:
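Differentiated HepaRG cells exposed 48 h in serum-free induction medium, eight-point half-log series topping at 100 uM in 0.5% DMSO, duplicates. GCLC mRNA by qRT-PCR normalized to ACTB, GAPDH and POLR2A, fitted bidirectionally versus DMSO.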

Read-out in assay [6]: growth arrest and DNA damage 45 (GADD45G), GADD45G (gene 10912)
The experiment in a line: LTEA_HepaRG_GADD45G: Life Technologies and Expression Analysis (LTEA) Assay for growth arrest and DNA damage 45 (GADD45G) using HepaRG (AID 2283499). The essentials:
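Gain or loss of GADD45G mRNA, quantified by TaqMan qRT-PCR against three housekeeping genes, is fitted in both directions relative to 0.5% DMSO. Human HepaRG cultures receive test chemical for 48 h at up to 100 uM.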

Read-out in assay [7]: Glutamate-cysteine ligase regulatory (GCLM), GCLM (gene 2730)
The experiment in a line: LTEA_HepaRG_GCLM: Life Technologies and Expression Analysis (LTEA) Assay for Glutamate-cysteine ligase regulatory (GCLM) using HepaRG (AID 2283500). The essentials: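 Human liver HepaRG cultures receive test chemicals for 48 hours at up to 100 uM in 0.5% DMSO. GCLM expression is measured by qRT-PCR and analysed for increases or decreases against vehicle.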

Read-out in assay [8]: Glutathione S-transferase M3 (GSTM3), GSTM3 (gene 2947)
The experiment in a line: LTEA_HepaRG_GSTM3: Life Technologies and Expression Analysis (LTEA) Assay for Glutathione S-transferase M3 (GSTM3) using HepaRG (AID 2283501). The essentials: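 HepaRG, plated 48 h, then serum-free induction medium; test chemical 48 h, duplicate; 100 uM top, half-log x8, 0.5% DMSO. Read-out: GSTM3 mRNA (TaqMan qRT-PCR, Fluidigm array). Bidirectional fit vs DMSO.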

Read-out in assay [9]: Heat shock 70 kDa protein 1 (HSPA1A), gene 3303
The experiment in a line: LTEA_HepaRG_HSPA1A: Life Technologies and Expression Analysis (LTEA) Assay for Heat shock 70 kDa protein 1 (HSPA1A) using HepaRG (AID 2283502). The essentials:
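HSPA1A induction in human HepaRG liver cells is measured after 48 h of chemical treatment (100 uM maximum, 0.5% DMSO vehicle). Expression comes from qRT-PCR normalized to endogenous controls.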

Read-out in assay [10]: Hypoxia-inducible factor 1-alpha (Homo sapiens) (UniProt Q16665)
The experiment in a line: LTEA_HepaRG_HIF1A: Life Technologies and Expression Analysis (LTEA) Assay for Hypoxia-inducible factor 1 (HIF1A) Trancription factor using HepaRG (AID 2283503).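 Further: HIF1A transcript by TaqMan qRT-PCR normalized to ACTB GAPDH and POLR2A.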 The essentials:
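HepaRG, 48 h exposure, 8-pt half-log series from 100 uM, 0.5% DMSO vehicle, duplicates. Readout: HIF1A transcript by qRT-PCR (Fluidigm array), housekeeping-normalised. Bidirectional curve fit vs DMSO baseline.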

Read-out in assay [11]: 3-Hydroxy-3-Methylglutaryl-CoA Synthase 2 (HMGCS2), HMGCS2 (gene 3158)
The experiment in a line: LTEA_HepaRG_HMGCS2: Life Technologies and Expression Analysis (LTEA) Assay for 3-Hydroxy-3-Methylglutaryl-CoA Synthase 2 (HMGCS2) using HepaRG (AID 2283504). The essentials: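 HepaRG, plated 48 h then switched to serum-free induction media; cmpd 8-pt, max 100 uM, 1/2-log, 0.5% DMSO, n=2, 48 h. HMGCS2 mRNA by Fluidigm TaqMan qRT-PCR, ACTB/GAPDH/POLR2A norm; bidirectional fit vs DMSO.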

Read-out in the next assay: HGF (gene 3082)
The experiment in a line: LTEA_HepaRG_HGF: Life Technologies and Expression Analysis (LTEA) Assay for Hepatocyte Growth Facto (HGF) using HepaRG (AID 2283505). The essentials: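 Read-out is HGF transcript level by qRT-PCR, normalized to three housekeeping genes, fitted bidirectionally against 0.5% DMSO vehicle. Human HepaRG cells received test chemicals for 48 h at up to 100 uM.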

Read-out in assay [12]: Insulin Like Growth Factor 1 (IGF1), IGF1 (gene 3479)
The experiment in a line: LTEA_HepaRG_IGF1: Life Technologies and Expression Analysis (LTEA) Assay for Insulin Like Growth Factor 1 (IGF1) using HepaRG (AID 2283506). The essentials:
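Using human HepaRG liver cells, IGF1 transcript induction or suppression is measured 48 h after dosing across eight concentrations capped at 100 uM. Values derive from bidirectional concentration-response fitting with DMSO as baseline.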

Read-out in assay [13]: Intercellular Adhesion Molecule 1 (ICAM1), ICAM1 (gene 3383)
The experiment in a line: LTEA_HepaRG_ICAM1: Life Technologies and Expression Analysis (LTEA) Assay for Intercellular Adhesion Molecule 1 (ICAM1) using HepaRG (AID 2283507). The essentials:
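Readout is qRT-PCR mRNA level, normalized to three housekeeping genes and fitted bidirectionally against 0.5% DMSO vehicle. Human HepaRG cultures received compound for 48 h, top concentration 100 uM with half-log dilutions.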

Read-out in assay [14]: Insulin-like growth factor-binding protein 1 (IGFBP1), IGFBP1 (gene 3484)
The experiment in a line: LTEA_HepaRG_IGFBP1: Life Technologies and Expression Analysis (LTEA) Assay for Insulin-like growth factor-binding protein 1 (IGFBP1) using HepaRG (AID 2283508). The essentials:
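Thawed HepaRG cells are plated for 48 h, switched to serum-free induction medium, then dosed in duplicate for another 48 h (100 uM top, half-log steps). Lysates in RLT go to qRT-PCR, and gain or loss of signal is fitted relative to vehicle.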

Read-out in assay [15]: Interleukin 6 (IL6), IL6 (gene 3569)
The experiment in a line: LTEA_HepaRG_IL6: Life Technologies and Expression Analysis (LTEA) Assay for Interleukin 6 (IL6) using HepaRG (AID 2283509). The essentials:
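HepaRG cells exposed in duplicate for 48 h to eight half-log concentrations, top 100 uM, in 0.5% DMSO serum-free induction medium. mRNA measured by qRT-PCR, normalized to ACTB, GAPDH and POLR2A. Bidirectional fit versus DMSO.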

Read-out in assay [16]: Interleukin 6 Receptor (IL6R), IL6R (gene 3570)
The experiment in a line: LTEA_HepaRG_IL6R: Life Technologies and Expression Analysis (LTEA) Assay for Interleukin 6 Receptor (IL6R) using HepaRG (AID 2283510).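 On AC50: TaqMan qRT-PCR signal normalized to ACTB GAPDH and POLR2A housekeeping genes.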 The essentials: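 Concentration-response in human liver HepaRG cells: eight concentrations from 100 uM downward by half-logs, 48 h exposure, 0.5% DMSO vehicle. IL6R mRNA change measured by qRT-PCR and fitted in both directions relative to vehicle.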

Read-out in assay [17]: Potassium channel subfamily K member 1 (KCNK1), KCNK1 (gene 3775)
The experiment in a line: LTEA_HepaRG_KCNK1: Life Technologies and Expression Analysis (LTEA) Assay for Potassium channel subfamily K member 1 (KCNK1) using HepaRG (AID 2283511). The essentials: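 Differentiated HepaRG cells, 48 h exposure in serum-free induction medium with 0.5% DMSO; 8 concentrations, half-log from 100 uM, duplicate. KCNK1 mRNA by qRT-PCR, normalized to ACTB, GAPDH, POLR2A; bidirectional fit vs DMSO.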

Hypoxia-inducible factor 1-alpha (Homo sapiens), sequence (Q16665 whole entry, looked up): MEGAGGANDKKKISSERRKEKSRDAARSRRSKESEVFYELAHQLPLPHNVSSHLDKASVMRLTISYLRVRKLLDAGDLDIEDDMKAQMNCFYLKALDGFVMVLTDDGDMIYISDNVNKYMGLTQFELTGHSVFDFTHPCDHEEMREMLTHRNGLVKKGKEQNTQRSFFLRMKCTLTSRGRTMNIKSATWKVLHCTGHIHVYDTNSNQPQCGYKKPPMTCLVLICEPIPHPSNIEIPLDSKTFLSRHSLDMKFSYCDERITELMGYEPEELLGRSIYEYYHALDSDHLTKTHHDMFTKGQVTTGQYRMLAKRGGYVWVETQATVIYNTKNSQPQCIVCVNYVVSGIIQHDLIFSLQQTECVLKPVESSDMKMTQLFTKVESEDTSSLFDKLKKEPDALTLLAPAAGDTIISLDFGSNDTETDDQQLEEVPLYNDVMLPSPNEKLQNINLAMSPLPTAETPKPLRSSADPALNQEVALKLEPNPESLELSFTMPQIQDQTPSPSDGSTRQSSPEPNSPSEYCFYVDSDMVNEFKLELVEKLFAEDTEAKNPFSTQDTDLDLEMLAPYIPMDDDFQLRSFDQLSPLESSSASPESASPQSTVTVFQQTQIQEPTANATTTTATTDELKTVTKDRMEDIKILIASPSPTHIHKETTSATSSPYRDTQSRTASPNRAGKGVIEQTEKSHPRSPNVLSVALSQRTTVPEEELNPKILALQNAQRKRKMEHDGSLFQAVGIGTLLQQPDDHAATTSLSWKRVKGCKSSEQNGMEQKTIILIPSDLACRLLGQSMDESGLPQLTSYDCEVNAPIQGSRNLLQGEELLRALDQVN
Cytochrome P450 3A7 (Homo sapiens), sequence (P24462 whole entry, looked up): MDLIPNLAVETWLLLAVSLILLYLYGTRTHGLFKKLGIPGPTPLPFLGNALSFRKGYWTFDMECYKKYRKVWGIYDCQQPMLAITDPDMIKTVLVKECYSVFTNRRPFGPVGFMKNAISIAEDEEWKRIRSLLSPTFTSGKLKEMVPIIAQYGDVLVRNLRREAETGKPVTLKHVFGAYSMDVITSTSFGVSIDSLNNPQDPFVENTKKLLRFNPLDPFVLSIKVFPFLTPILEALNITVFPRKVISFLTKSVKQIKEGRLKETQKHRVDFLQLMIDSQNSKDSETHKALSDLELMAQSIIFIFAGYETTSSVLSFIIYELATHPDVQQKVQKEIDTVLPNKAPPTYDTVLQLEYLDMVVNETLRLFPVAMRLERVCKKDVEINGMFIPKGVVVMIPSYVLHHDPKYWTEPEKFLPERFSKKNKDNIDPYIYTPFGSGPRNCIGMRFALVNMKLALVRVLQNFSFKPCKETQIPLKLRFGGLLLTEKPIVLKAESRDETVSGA

Regarding `CCOCN(C(=O)CCl)c1c(C)cccc1CC`, the AC50 in assay [1] is 86.2 µM (active); in [2] it was 87.7 µM (active); in assay [3], 92.5 µM (active); in assay [4], 84.6 µM (active); in assay [6] it was 77.9 µM (active); in assay [11], 81.2 µM (active). Further, the AC50 in assay [12] was 76.4 µM (active); in [14] it was 63 µM (active); in [16], 50 µM (active). Further, the outcome (with CYP3A5 (gene 1577); in assay [5]; in assay [7]; in [8]; in assay [9]; in assay [10]) was inactive. Besides, the outcome (with HGF (gene 3082); in assay [13]; in assay [15]; in assay [17]) was inactive.

Take `O=C(O)C(F)(F)C(F)(F)C(F)(F)C(F)(F)C(F)(F)C(F)(F)C(F)(F)F`: the AC50 is 22.1 µM (active) and 9.92 µM (active) in assay [1]; 11 µM (active) and 8 µM (active) in [2]; 6.42 µM (active) and 5.96 µM (active) in [3]; 50 µM (active) in [9]; 15.2 µM (active) and 7.54 µM (active) in assay [11]. For the same compound, the compound was classed as inactive (in the assay with CYP3A5 (gene 1577); in assay [4]; in assay [5]; in [6]; in assay [7]; in assay [8]). Also, the call (in assay [9]; in [10]; with HGF (gene 3082); in [12]; in assay [13]; in assay [14]) was inactive. Further, the outcome in assay [15], in assay [16] and in assay [17] was inactive.

In the case of `O=[N+]([O-])/N=C1\NCCN1Cc1ccc(Cl)nc1`, the call (in [1]; with CYP3A5 (gene 1577); in assay [3]; in assay [6]; in assay [7]; in assay [8]) was inactive. The compound was classed as inactive (in assay [10]; with HGF (gene 3082); in assay [13]; in [14]; in assay [15]; in assay [17]). Besides, the AC50 in assay [2] is 36 µM (active); in [4] it was 34.1 µM (active); in assay [5], 24.6 µM (active); in [9], 25 µM (active); in assay [11], 33.9 µM (active); in [12], 23 µM (active). Further, the AC50 in assay [16] was 39 µM (active).
